The values that follow come from PubChem BioAssay (NCI).

Compounds without any hit were thinned out: in the full panel of roughly 79,000, 15% have a hit. A number with no mark means an inactive call. Activity calls are given as the source filed them. Cut-off read from the data, not from the text of the source: active = growth inhibition above about 70%; inactive = the rest.

The nature of test [1]: NCI Yeast Anticancer Drug Screen. Data for the rad50 strain (AID 155).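 Note: 0% = growth of vehicle-only cultures of the same strain.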 The note with it: S. cerevisiae rad50 strain growth inhibition; at 50.0 µM; stronger effect = higher value. A digest of the protocol:
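Cells are treated with compound, grown, and their growth is then scored against vehicle-only cultures of the same repair-deficient yeast strain.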

A short description of test [2]: NCI Yeast Anticancer Drug Screen. Data for the mec2-1 strain (AID 157). The note with it: S. cerevisiae mec2-1 strain, at 50.0 µM, stronger effect = higher value. The essentials: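 Strain: mec2-1 (DNA repair/cell cycle alteration). Compound exposure, then growth measured; inhibition expressed relative to vehicle.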
Test [3] in a line: NCI Yeast Anticancer Drug Screen. Data for the sgs1 mgt1 strain (AID 161).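 Note: 0% = growth of cultures given vehicle only.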 The note with it: S. cerevisiae sgs1 mgt1 strain, at 50.0 µM, stronger effect = higher value. The essentials:
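Read-out: growth inhibition vs vehicle controls. Cells: mutant yeast strain deficient in DNA damage repair.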

The nature of test [4]: NCI Yeast Anticancer Drug Screen. Data for the cln2 rad14 strain (AID 165).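 Note: 0% = growth equal to vehicle treated cultures.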 Conditions: S. cerevisiae cln2 rad14 strain, at 50.0 µM, stronger effect = higher value. The essentials: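 Compounds are applied to the cln2 rad14 yeast strain, and growth is then compared with that of vehicle-treated cultures to give inhibition.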
A short description of test [5]: NCI Yeast Anticancer Drug Screen. Data for the bub3 strain (AID 167). Conditions: S. cerevisiae bub3 mutant strain, at 50.0 µM, stronger effect = higher value. A digest of the protocol: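 Part of a panel of yeast mutants defective in DNA damage repair or cell cycle regulation. Each strain is grown with compound, and inhibition is calculated relative to solvent-treated cultures.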

The nature of test [6]: NCI Yeast Anticancer Drug Screen. Data for the mlh1 rad18 strain (AID 175). The note with it: S. cerevisiae mlh1 rad18 strain growth inhibition; at 50.0 µM; stronger effect = higher value. A digest of the protocol:
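Read-out is yeast growth inhibition, calculated against vehicle-only controls. The compound was applied to a strain engineered with DNA damage repair alterations.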

Consider `N#Cc1nc(CC(=O)c2ccc(Cl)c(Cl)c2)c(CC(=O)c2ccc(Cl)c(Cl)c2)nc1C#N`, for which the growth inhibition is 12.1% in test [1]; 10.4% in test [2]; 9.2% in test [3]; 31.4% in test [4]; 27.6% in test [5]; 20.2% in test [6].
With `CC(C)CCNCC(C)(C)OC(=O)c1ccc([N+](=O)[O-])cc1`, the growth inhibition is 34.6% in test [1]; 19.2% in test [2]; 51.9% in test [3]; 31.3% in test [4]; 30.4% in test [5]; 33.2% in test [6].
Take `COc1cc2c(cc1OC)C(CCN)NCC2` (stereo unspecified): the growth inhibition in test [1] was -8.75%; in test [2], 7.2%; in test [3], -2.55%; in test [4], 7.3%; in test [5], -3.95%; in test [6], -9.25%.
As to `O=C1C=C(C2CCCCC2)C(=O)c2ccccc21`, the growth inhibition in test [1] was 17%; in test [2], 2.6%; in test [3] it was 15.4%; in test [4], 18.3%; in test [5], 58.5%; in test [6], 10.3%.
Turning to `Cc1cc(CC(=S)[S-])[n+](C)c(CC(=S)S)c1`, the growth inhibition in test [1] is 12.2%; in test [2], 8.05%; in test [3] it was -14.1%; in test [4], 3.75%; in test [5] it was -1.55%; in test [6], 19.8%.
Consider `COc1ccc(Cl)cc1NC(=O)Oc1ccccc1C(N)=O`, for which the growth inhibition was -1.05% in test [1]; 43.5% in test [2]; 24.6% in test [3]; -12.8% in test [4]; 40.6% in test [5]; 3.1% in test [6].
As for `CC(=O)Nc1cccc2c(OC(C)=O)cccc12`, the growth inhibition in test [1] was 15.1%; in test [2] it was -20.9%; in test [3] it was -19.7%; in test [4], -50%; in test [5] it was 7.6%; in test [6] it was -4.1%.
Consider `CC1(C)OCC(C2OC3OC(C)(C)OC3/C2=N/NC(=O)c2cc3cc(OCc4ccccc4)ccc3[nH]2)O1` (stereo unspecified), for which the growth inhibition in test [1] was 82.5% (active); in test [2] it was 90.8% (active); in test [3], 39.6%; in test [4], 92.2% (active); in test [5], 84.3% (active); in test [6] it was 86% (active).
Consider `O=S(=O)(O)CCS(=O)(=O)O`, for which the growth inhibition in test [1] is -15.8%; in test [2], -19.3%; in test [3], -3.85%; in test [4], -51.3%; in test [5], 1.45%; in test [6], -45.9%.
Take `NC(CCCCNCc1ccccc1O)C(=O)O` (stereo unspecified): the growth inhibition in test [1] was 10%; in test [2], 14.2%; in test [3], -1.7%; in test [4] it was 7.45%; in test [5] it was 20.7%; in test [6], 25.9%.
As to `O=C(O)CSC1=NNC2(C(=O)N1)c1ccccc1-c1ccccc12`, the growth inhibition is 1.8% in test [1]; -2% in test [2]; 18.4% in test [3]; -2.1% in test [4]; -3.85% in test [5]; 24.1% in test [6].
For `Cc1c(C(=O)CC(=O)C(=O)Nc2ccccc2C(F)(F)F)[n+](=O)c2ccccc2n1[O-]`, the growth inhibition was 5.4% in test [1]; 8.05% in test [2]; -9.4% in test [3]; 16.9% in test [4]; 3.55% in test [5]; -6.45% in test [6].
As for `c1ccc(CN2CCC3(N4CCOCC4)C(C2)N=NN3c2ccccc2)cc1` (stereo unspecified), the growth inhibition is -27.9% in test [1]; -9.6% in test [2]; 0.65% in test [3]; -1.05% in test [4]; -11.7% in test [5]; -14.2% in test [6].
For `c1ccc2c(c1)CC1c3ccccc3CC21` (stereo unspecified), the growth inhibition in test [1] was -1.2%; in test [2], -7%; in test [3], -1.95%; in test [4] it was -28.4%; in test [5], 0.75%; in test [6] it was -2.35%.
Turning to `COCN(Cc1ccccc1)C[Si](C)(C)C`, the growth inhibition in test [1] is 39.5%; in test [2] it was 2%; in test [3], 1.3%; in test [4] it was -20%; in test [5], 14.2%; in test [6] it was -9.6%.
Take `CCOC(=O)c1[nH]c(C)c(/C(C)=N\NC(N)=O)c1C`: the growth inhibition was -20.2% in test [1]; -14.7% in test [2]; -7.4% in test [3]; -20.9% in test [4]; 8% in test [5]; 10.5% in test [6].
With `Cc1cc(Br)cc(C)c1NC(=O)C(=O)Nn1c(=S)[nH]c2ccccc2c1=O`, the growth inhibition in test [1] is -8.55%; in test [2] it was -16.1%; in test [3], -6.15%; in test [4], 12.8%; in test [5] it was -8.2%; in test [6] it was 1.3%.
With `O=C(COc1ccccc1)OC1CCCCC1C1CCCCC1` (stereo unspecified), the growth inhibition was 13.2% in test [1]; 13% in test [2]; 4.05% in test [3]; 21.5% in test [4]; 2.6% in test [5]; 14.2% in test [6].
On to `COc1ccc(/C=N/N2CN(C(C)C(=O)O)C(C)(O)N=C2N)cc1OC` (stereo unspecified), for which the growth inhibition in test [1] is -14.2%; in test [2] it was -33.8%; in test [3] it was -20.7%; in test [4] it was -8.95%; in test [5] it was -25.6%; in test [6], -50.8%.
For the compound `O=C(O)c1ccccc1NC(C(=O)O)c1ccccc1` (stereo unspecified), the growth inhibition is -13.1% in test [1]; -4.25% in test [2]; -27.4% in test [3]; 9.1% in test [4]; -18.9% in test [5]; -11.7% in test [6].
`C=C(Br)CNC(=O)Nc1ccc(Cl)c(Cl)c1`: the growth inhibition is -0.3% in test [1]; 16.1% in test [2]; 21.4% in test [3]; 5.7% in test [4]; 22.6% in test [5]; -86.2% in test [6].
